Screening results deposited in PubChem BioAssay by several laboratories.
Sampled rows, rich in hits. Any-hit rate of the full collection: about 0.97%.
Mtb bLac sens: beta-lactam sensitization of Mtb H37Rv, H37Rv; 330,000 tested, 0.27% active; inhibition, % at 25 µM; AID 434955, 2010; M. tuberculosis H37Rv growth with meropenem, percent inhibition;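 further: growth measured after seven days incubation then overnight dye step; 0% = bacteria only wells and 100% = bacteria with antibiotic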
TcdB GH inh: TcdB glycohydrolase inhibitors, primary screen, biochemical, single point, plate reader. Toxin B (Clostridioides difficile), P18177. 350,000 tested, 0.24% active. AID 652162, 2013. inhibition, % at 9.99 µM. TcdB glycohydrolase enzymatic assay; in the data active means inhibition above about 10%
RecA intein inh: Mtb RecA intein splicing inhibitors, primary screen, biochemical, fluorescence, HTS; Protein RecA (Mycobacterium tuberculosis (strain ATCC 25618 / H37Rv)), P9WHJ3; cell-free RecA intein splicing; inhibition, % (no concentration beside the values); 290,000 tested, 0.75% active; in the data active means inhibition above about 30%;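 further: 0% = vehicle wells and 100% = reference inhibitor control wells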
Rv3671c inh: Rv3671c serine protease inhibitors, primary screen, biochemical, fluorescence polarization, M. tuberculosis H37Rv; 320,000 tested, 0.048% active; P9WHR9; AID 2606, 2010; inhibition, % at 5.96 µM; in the data active means inhibition above about 38%;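 further: extracellular domain of Rv3671c used as enzyme; 0% = enzyme with DMSO and 100% = no enzyme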
Target sequence (P9WHR9 whole entry, looked up, the tested form may be a part): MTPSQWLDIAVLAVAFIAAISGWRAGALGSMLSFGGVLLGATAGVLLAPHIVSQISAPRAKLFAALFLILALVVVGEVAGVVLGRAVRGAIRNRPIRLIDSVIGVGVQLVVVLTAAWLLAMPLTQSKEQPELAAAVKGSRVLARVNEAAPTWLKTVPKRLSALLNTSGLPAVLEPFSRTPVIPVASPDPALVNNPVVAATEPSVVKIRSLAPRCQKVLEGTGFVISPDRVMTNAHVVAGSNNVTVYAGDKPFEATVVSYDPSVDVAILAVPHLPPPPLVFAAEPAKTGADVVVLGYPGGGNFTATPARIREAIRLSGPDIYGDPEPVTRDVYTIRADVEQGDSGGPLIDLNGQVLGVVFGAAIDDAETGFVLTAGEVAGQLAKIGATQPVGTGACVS
MazF activator: activators of E. coli MazEF toxin-antitoxin RNase, primary screen, biochemical, fluorescence, uHTS; AID 504720, 2011; activation, % at 20 µM; FAM/BHQ RNA-DNA oligo cleavage fluorescence, 5 h; Endoribonuclease toxin MazF (Escherichia coli (strain K12)), P0AE70; 350,000 tested, 0.32% active; in the data active means activation above about 50%
Target sequence (P0AE70 whole entry, looked up): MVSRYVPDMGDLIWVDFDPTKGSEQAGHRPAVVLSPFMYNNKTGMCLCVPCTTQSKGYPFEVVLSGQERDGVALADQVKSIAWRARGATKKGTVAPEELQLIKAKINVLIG
Mtb UGM inh: M. tuberculosis UGM enzyme inhibitors, primary screen, biochemical, fluorescence polarization, single point; purified UGM, fluorescence polarization probe displacement; UDP-galactopyranose mutase (Mycobacterium tuberculosis (strain ATCC 25618 / H37Rv)), …; AID 504406, 2011; inhibition, % at 10 µM; 320,000 tested, 0.06% active; in the data active means inhibition above about 10%, passing the limit was not always enough
GFP chromophore: counter-screen: blocks GFP chromophore formation, dose response, counter-screen, biochemical, fluorescence, homogeneous; EC50, µM; AID 434968, 2010; cell-free GFP chromophore formation; shares compounds with RecA intein inh; 2,100 tested, 83% active
The depositor's hits bear a star; · = no result shown. Unless noted, how the calls were made is not given here.

SMILES	Mtb bLac sens	TcdB GH inh	RecA intein inh	Rv3671c inh	MazF activator	Mtb UGM inh	GFP chromophore
COCC(=O)N1C[C@@H]2[C@H](c3ccccc31)[C@H](CO)N2Cc1ccccc1F	·	-2	·	·	·	·	·
O=C(O)c1ccc2c3c(ncnc13)-c1ccccc1C2=O	66	·	44*	3	3	2	4.4*
Clc1ccc(CSC(Cn2ccnc2)c2ccc(Cl)cc2Cl)cc1 (configuration not stated)	95	0	42*	0	8	-2	23*
CCOc1ccc(N2C(=O)/C(=C\c3ccc(OC)c(O)c3)S(=O)(=O)C2c2cccc([N+](=O)[O-])c2)cc1 (configuration not stated)	81	1	82*	-2	6	1	14*
C[C@@H]1CN([C@H](C)CO)C(=O)c2cc(NC(=O)Nc3ccc4c(c3)OCO4)ccc2O[C@@H]1CN(C)S(C)(=O)=O	·	0	·	·	·	·	·
CCOc1ccc2ccccc2c1/C=N/NC(=O)c1ccncc1	98	11*	-4	-3	7	-4	·
Cc1cc(Sc2nnc(N)s2)c2ccccc2n1	70	0	11	-3	6	4	·
CCOC(=O)c1ccccc1NC(=O)/C=C/C(=O)O	4	0	2	-8	3	1	·
C[C@H](CO)N1C[C@H](C)[C@@H](CN(C)Cc2ccc(C(=O)Nc3ccccc3N)cc2)OCc2cnnn2CCCC1=O	·	0	·	·	·	·	·
COc1cc2ccccc2cc1C(=O)N/N=C/c1cccs1	·	13*	·	·	-11	·	·
CCCN1[C@H](C(=O)N[C@H](C)c2ccccc2)[C@@H](CO)[C@@H]2Cn3c(ccc(-c4ccc(F)cc4)c3=O)[C@@H]21	·	-2	·	·	·	·	·
O=C(CCl)N(c1ccc(Cl)cc1)c1c[nH]c2ccccc12	99	·	40*	4	-1	0	2.2*
Cc1ccc(C2=NN(S(C)(=O)=O)C(c3cccs3)C2)cc1 (configuration not stated)	-8	·	-1	9	8	0	·
Cc1ccc(S(=O)(=O)N(C)C[C@@H]2Oc3c(NC(=O)NC4CCCCC4)cccc3C(=O)N([C@@H](C)CO)C[C@@H]2C)cc1	·	3	·	·	·	·	·
C[C@@H]1CN([C@H](C)CO)C(=O)c2cc(NC(=O)Nc3ccc4c(c3)OCO4)ccc2O[C@H]1CN(C)S(=O)(=O)c1ccc(F)cc1	·	0	·	·	·	·	·
Cc1ccc(-n2nc(C)c3c2OC(N)=C(C#N)C3c2ccco2)cc1 (configuration not stated)	-15	·	69*	-9	3	1	11*
COc1ccc(S(=O)(=O)Nc2ccc(O)c3ccccc23)cc1	30	·	96*	-75	-2	-1	0.14*
O=c1[nH]cc(NCCc2ccccc2)c(=O)[nH]1	-4	1	52*	-1	0	2	5.5*
NC(=O)[C@@H]1[C@H]2C(=O)O[C@H](c3ccccc3)[C@H](c3ccccc3)N2[C@H](c2ccc(OCCO)cc2)[C@@]12C(=O)Nc1ccccc12	·	-4	·	·	·	·	·
Cc1ccc(NC(=O)C(=Cc2ccc(C(=O)O)cc2)C(=O)Nc2ccc(C)cc2C)c(C)c1	17	·	83*	5	-2	2	7.6*
Cc1ccc(S(=O)(=O)c2c(CO)c(-c3ccccc3)nn2C)cc1	-10	1	2	-5	-2	0	·
C[C@H](CO)N1C[C@H](C)[C@H](CN(C)Cc2ccc(C(=O)Nc3ccccc3N)cc2)OCc2cn(nn2)CCCC1=O	·	0	·	·	·	·	·
O=c1[nH]c(N2CCOCC2)cc2ccccc12	-11	-1	69*	-108	3	3	24*
Cc1cc(C)c[n+](C2=C([O-])c3ccccc3C(=O)/C2=N\S(=O)(=O)c2cccs2)c1	1	2	2	-18	-4	4	·
C/C=C/c1ccc2c(c1)O[C@H](CN(C)C(=O)Nc1cc(F)ccc1F)[C@@H](C)CN([C@H](C)CO)S2(=O)=O	·	-12	·	·	·	·	·
SMILES	Mtb bLac sens	TcdB GH inh	RecA intein inh	Rv3671c inh	MazF activator	Mtb UGM inh	GFP chromophore
Cc1ccccc1-n1ncc2c([N+](=O)[O-])cc([N+](=O)[O-])cc21	99	·	85*	5	-1	0	5.8*
Cc1cccc(N=C2NC(=O)CS2)c1	1	·	-4	-1	-5	-1	·
CCOc1ccc(C2C(C#N)=C(N)Oc3n[nH]c(C)c32)cc1OC(=O)C1CC1 (configuration not stated)	5	·	66*	4	8	-1	·
CN(C(=O)c1cccc(COc2ccc(Cl)cc2Cl)c1)c1ccccc1	0	·	35*	-19	1	-1	·
CO[C@H]1CN(C)C(=O)c2ccc(NC(C)=O)cc2OC[C@@H](C)N(C(=O)Cc2cccnc2)C[C@@H]1C	·	-6	·	·	·	·	·
CC1=CC(C#N)(C#N)C(C#N)(C#N)C(c2ccccc2)N1 (configuration not stated)	0	·	8	43*	·	-2	·
Nn1c(Cc2ccccc2)n[nH]c1=S	5	3	0	1	5	1	·
O=C1C2=C(c3ccccc31)[N+](=O)[C@@H]1CCCC[C@@H]1N2[O-]	-4	1	·	-25	3	-1	·
Cc1ccccc1-c1nc(CN(C)C(C)c2ccon2)c(C)o1 (configuration not stated)	0	0	39*	6	9	4	13*
COc1ccc(NC(=O)N(C)C[C@@H]2OCCCC[C@H](C)Oc3ccc(NS(=O)(=O)c4ccc(Cl)cc4)cc3C(=O)N([C@@H](C)CO)C[C@@H]2C)cc1	·	1	·	·	·	·	·
COc1cc(/C=N\NC(=O)c2ccc(Cl)cc2)ccc1Oc1ccc([N+](=O)[O-])cn1	-6	0	-2	-5	11	2	·
N#CC1=C(N)Oc2nc(-c3ccccc3)[nH]c2C1c1cccnc1 (configuration not stated)	3	·	78*	-7	1	-1	23*
Cc1cc(Nc2ccccc2)c2c([N+](=O)[O-])ccc(C)c2n1	96	·	71*	-6	6	2	12*
CCOC(=O)c1c(C)oc2c1c1c(c3ccccc32)OCN(CCCC(=O)O)C1	94	-1	90*	3	0	0	20*
CCC(C)[C@H](NC(=O)NC1CCN(Cc2ccccc2)CC1)C(=O)OC (some centres not stated)	0	·	38*	12	-6	1	>38
CC1=NN(c2ccc(S(=O)(=O)O)cc2C)C(=O)C1	6	-2	91*	-10	7	0	18*
O=C1CC(NC(=O)C(F)(F)F)=NN1c1ccccc1	-4	0	90*	0	1	0	16*
COc1ccc(C(=O)N2CCOCC2)cc1S(=O)(=O)N1CCCc2ccccc21	2	12*	2	1	-4	-3	·
CCOc1ccc(C(c2c(C)[nH][nH]c2=O)c2c(C)[nH][nH]c2=O)cc1OC	-5	·	94*	-18	11	0	0.44*
